About 830 (0.38%) of roughly 220,000 compounds were called active. The full list was thinned out, with actives kept by preference. Values without a mark were called inactive. The rule behind the calls is not given here.
Target: Regulator of G-protein signaling 16 (Homo sapiens) + Guanine nucleotide-binding protein G(o) subunit alpha (Homo sapiens) (UniProt O15492+P09471)
Assay: modulators of RGS16 binding to Galphao, primary screen, biochemical, human proteins, multiplexed bead flow cytometry (AID 1441);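 note: Galphao activated by GDP with aluminum fluoride before binding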
Details: bead-based flow cytometry RGS16-Galphao binding, fluorescence; at 10 µM; actives lie on both sides

Sequence of Regulator of G-protein signaling 16 (Homo sapiens) + Guanine nucleotide-binding protein G(o) subunit alpha (Homo sapiens) (O15492 whole entry, looked up): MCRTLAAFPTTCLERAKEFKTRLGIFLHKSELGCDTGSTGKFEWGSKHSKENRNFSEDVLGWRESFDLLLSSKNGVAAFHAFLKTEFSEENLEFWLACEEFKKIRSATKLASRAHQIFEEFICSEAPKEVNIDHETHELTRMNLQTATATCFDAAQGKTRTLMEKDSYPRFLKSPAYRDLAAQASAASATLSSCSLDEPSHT
Sequence of Regulator of G-protein signaling 16 (Homo sapiens) + Guanine nucleotide-binding protein G(o) subunit alpha (Homo sapiens) (P09471 whole entry, looked up): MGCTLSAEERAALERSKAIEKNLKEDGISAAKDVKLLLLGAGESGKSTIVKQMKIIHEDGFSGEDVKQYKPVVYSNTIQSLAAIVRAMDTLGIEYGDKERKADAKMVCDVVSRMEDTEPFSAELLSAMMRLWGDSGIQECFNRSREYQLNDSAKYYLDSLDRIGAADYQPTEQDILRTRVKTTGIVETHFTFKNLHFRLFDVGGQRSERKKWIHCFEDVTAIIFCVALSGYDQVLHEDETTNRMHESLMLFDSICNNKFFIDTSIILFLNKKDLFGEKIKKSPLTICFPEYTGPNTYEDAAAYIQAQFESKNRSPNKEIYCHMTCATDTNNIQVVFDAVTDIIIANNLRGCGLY

Structure (SMILES)	binding response (% of control)
CCOc1ccccc1NC(=O)CCN1CCN(S(=O)(=O)c2ccc(OC)cc2)CC1	102%
O=C(CN1CCN(c2ccc(Cl)cc2)CC1)N1CCCC1	101%
CCCOc1ccc(Cc2c(Cl)nc(SC)nc2NC)cc1	97.7%
COc1ccc(NS(=O)(=O)c2ccc(NC(=S)NC(=O)CC(C)C)cc2)cc1	98.4%
O=C(NCc1ccccc1)c1ccc(CNc2c(N3CCCC3)c(=O)c2=O)cc1	102%
C/C(=N/N1CCN(Cc2cccc3ccccc23)CC1)c1cccnc1	104%
Cc1ccc(C)c(NC(=O)C(OC(=O)c2ccc(C)s2)c2ccccc2)c1 (stereo not drawn)	112%
COc1ccc(CCNC(=O)C(=O)Nc2ccc3nc4n(c(=O)c3c2)CCCCC4)cc1OC	105%
N/C(=N\OC(=O)CCc1ccccc1)c1cccnc1	105%
C/C(=C/C(=O)N1CCN(C)CC1)C(=O)O	234% [activator] (active)
O=S(=O)(c1ccccc1)N(CC(O)CN1CCCCC1)c1ccccc1 (stereo not drawn)	96.4%
Nc1ccccc1C(=O)NC1CCCCNC1=O (stereo not drawn)	95.3%
CC(=O)NCCn1c(SCC(=O)Nc2ccc(C)cc2)nc2ccccc2c1=O	197%
COc1ccc2c(c1)CC[C@@H]1[C@@H]2CC[C@]2(C)C(=O)CC[C@@H]12	101%
COc1ccccc1C(=O)n1nc(-c2ccccc2)nc1N	102%
Cc1ccc(S(=O)(=O)CC(=O)Nc2c(C)n(C)n(-c3ccccc3)c2=O)cc1	98%
CC(NC(=O)C1CCC(CNc2c(N3CCOCC3)c(=O)c2=O)CC1)c1ccccc1 (stereo not drawn)	99.6%
O=C(O)C#Cc1cccc2ccccc12	103%
CC1CCN(Cc2nc(-c3ccc(Cl)cc3)no2)CC1	108%
CC(C)(C)C1CCC(=NNC(=O)c2cc(-c3ccccc3)n[nH]2)CC1 (stereo not drawn)	85.9%
COc1cc2[nH]c(=S)n(Cc3ccc(F)cc3)c(=O)c2cc1OC	76.9%
Cn1c(=O)c2c(nc(SCC(=O)Nc3ccccc3N3CCCCC3)n2C)n(C)c1=O	117%
NC(=S)Nc1c(Cl)cccc1Cl	98.9%
O=S(=O)(NN=C1CCCCCCC1)c1ccc(Br)cc1	106%

Structure (SMILES)	binding response (% of control)
Cc1ccc(SCCC(=O)OCC(=O)Nc2ncc(Cl)cc2Cl)cc1	106%
N#Cc1ccc(CSc2nnc3ccccn23)cc1	101%
CC(C)(C)NC(=O)c1cccc(NC(=O)Cc2ccc(Br)cc2)c1	-3.28% (active)
Cc1ccc(Cl)cc1NC(=S)N(CCN(C)C)Cc1cccs1	99.5%
CCCn1cc(SCC(N)=O)c2ccccc21	85.2%
CCOC(=O)C1=C(C)NC(=O)N(C(C)=O)C1c1ccc(Cl)cc1 (stereo not drawn)	109%
CNC(=S)NNC(=O)c1cccn(Cc2ccccc2)c1=O	100%
CCCn1nnnc1NC(=O)COc1ccc(Cl)cc1C	2.27% (active)
CCN1CCN(C(=O)CCN2C(=O)c3ccccc3C2=O)CC1	93.9%
Cc1ccc(-n2c(SCC(=O)Nc3ccc4c(c3)OCO4)nnc2-c2ccccn2)cc1	96.8%
CC(C)n1c(=O)[nH]c2cc(C(=O)Nc3ccccc3)ccc21	107%
C/C(=N\NS(=O)(=O)c1ccc(Br)cc1)c1cccs1	-881% (active)
Cc1noc(C)c1S(=O)(=O)Nc1cc(C(F)(F)F)ccc1N1CCOCC1	98%
COc1ccc(NC(=O)Cn2c(=O)n(Cc3ccco3)c(=O)c3ccccc32)cc1	101%
CCOc1ccc(NC(=O)CSc2nc3ccccc3c(=O)n2Cc2cccs2)cc1	-1.24% (active)
Cc1cc(C)cc(C(=O)N2CCN=C2SCc2ccc([N+](=O)[O-])cc2)c1	96.2%
O=C(Nc1ccccc1)c1cc2ccccc2[nH]1	13.8% (active)
COc1cc(C(=O)Nc2cc(C(F)(F)F)ccc2-n2cncn2)cc(OC)c1OC	98.2%
CN1CCN(C(CNS(=O)(=O)c2cccs2)c2cccnc2)CC1 (stereo not drawn)	-5.62% (active)
C/C=C/C(=O)OCC(=O)Nc1ccc(F)cc1Cl	104%
CSCC[C@H](NC(=O)CCCn1nnc2ccccc2c1=O)C(=O)O	104%
CC1(C)C=C2[C@H]3CC[C@@H]4[C@@]5(C)CCC(=O)C(C)(C)[C@@H]5CC[C@@]4(C)[C@]3(C)CC[C@@]2(C(=O)O)CC1	267% [activator] (active)
Cc1ccc(OC(=O)c2c(C)nn(-c3ccccc3)c2C)cc1	96.3%
O=C(O)Cc1sc(-c2ccc(C(=O)O)cc2)nc1-c1ccccc1	99.1%

Structure (SMILES)	binding response (% of control)
NC(=O)CC(NC(=O)Cc1cccc2ccccc12)c1ccc(NCc2cc(F)ccc2F)c([N+](=O)[O-])c1 (stereo not drawn)	100%
COC(=O)c1ccccc1NC(=S)NC(=O)c1ccccc1F	101%
O=C(Cn1ncc(N2CCCC2)c(Br)c1=O)c1ccc(Cl)cc1	103%
CCOC(=O)C1C(c2ccc(Cl)cc2)NC(=S)NC1(O)C(F)(F)F (stereo not drawn)	102%
Cc1cccc(NC(=O)c2nc[nH]c2C(=O)NCC(=O)OCc2ccccc2)c1	110%
CC(=O)N1N=C(c2ccncc2)OC1(Cc1ccccc1)Cc1ccccc1	96.5%
Cc1ccccc1NC(=S)N(CCCN1CCOCC1)Cc1cccs1	181% [activator] (active)
Cn1c(=O)c2c(n(Cc3ccccc3)c1=O)NC(=O)C2CC(=O)N1CCc2ccccc2C1 (stereo not drawn)	-1.02% (active)
CCCn1c(C)cc(C(=O)COC(=O)c2c(C)nn(-c3ccccc3)c2C)c1C	-33.9% (active)
C/C(=N\NC(=O)c1cccnc1)c1ccc(-c2ccccc2)cc1	95.2%
O=C(COc1ccccc1)N1CCc2ccccc2C1	102%
NC(=O)c1c(Nc2nc3c(F)cccc3s2)sc2c1CCCC2	95%
Nc1c(N(CCO)C(=O)C2CCCCC2)c(=O)[nH]c(=O)n1Cc1ccccc1	86.5%
Cn1c(CCCOc2ccc(Cl)cc2Cl)n[nH]c1=S	101%
CN(C)CCOc1cccc(Br)c1	103%
COCCCN1C(=O)C(=O)/C(=C(/O)c2ccc3c(c2)CC(C)O3)C1c1cccnc1 (stereo not drawn)	68.3%
O=C1CCC(=O)N(O)CCCCCNC(=O)CCC(=O)N(O)CCCCCNC(=O)CCC(=O)N(O)CCCCCN1	40.8%
COC(=O)c1ccccc1OCC(=O)N1CCN(c2ccc(Cl)cc2)CC1	461% [activator] (active)
Cc1ccc(N(CC(O)CN2CCCC2)S(=O)(=O)c2ccccc2)cc1 (stereo not drawn)	100%
Cc1ccsc1C1C(C#N)=C(N)OC2=C1C(=O)CC(C)(C)C2 (stereo not drawn)	118%
O=C(/C=C/c1ccco1)Nc1cccc(-c2nc3ccccc3[nH]2)c1	98.3%
NC(=O)c1nnsc1-c1ccc(-c2snnc2C(N)=O)cc1	103%
CN1CCN(C(=O)C2C3C=CC(C3)C2C(=O)O)CC1 (stereo not drawn)	102%
COc1ccc2[nH]c(C(=O)Nc3ccccc3Cl)cc2c1	97.5%

Structure (SMILES)	binding response (% of control)
COC(=O)c1c(C)[nH]c(C)c1-c1ccc([N+](=O)[O-])cc1	85.3%
COc1ccc(CC(=O)Nc2ccc(C(=O)NC(C)(C)C)cc2)cc1	99.7%
Fc1cc(F)c2nc(Nc3nc4c(F)cccc4s3)sc2c1	192% [activator] (active)
COP1(=O)C[C@@H](O)[C@@H](O)[C@@H](COCc2ccccc2)O1 (stereo partly drawn)	103%
CCN1CCN(C(=O)/C=C\C(=O)O)CC1	101%
Nc1ccc(C(=O)OCC(=O)NC2CCS(=O)(=O)C2)cc1[N+](=O)[O-] (stereo not drawn)	-10.3% (active)
CC(C)(C)NC(=O)COC(=O)c1cc(Cl)ccc1[N+](=O)[O-]	100%
COc1ccc(CC(=O)n2nc(-c3cccnc3)nc2N)cc1	93.8%
COc1ccccc1-n1c(-c2cc(-c3ccco3)[nH]n2)n[nH]c1=S	-1.14% (active)
CC(C)CC(=O)NC(=S)Nc1cc(C(=O)O)ccc1Cl	103%
COc1ccc2c(c1)C(=C(C#N)C#N)C(=O)N2CCc1ccccc1	113%
COc1cccc(C(=O)NCCSc2ccc(Br)cc2)c1	11.1% (active)
Clc1ccc2nc(CSc3ccccc3)cn2c1	169%
COc1ccc(-c2nn(-c3ccccc3)cc2C(=O)Nc2nccs2)cc1OC	24.6% (active)
CCOC(=O)CSc1nc2c(c(=O)n(Cc3ccccc3Cl)c(=O)n2C)n1C	-55.5% (active)
CCOC(=O)c1c(CC(C)C)csc1/N=C/C1=C(O)CCCC1=O	103%
Cc1cc(C)cc(N(C(C)C(=O)Nc2c(C)n(C)n(-c3ccccc3)c2=O)S(C)(=O)=O)c1 (stereo not drawn)	109%
Cn1nc(C(C)(C)C)c([N+](=O)[O-])c1C(N)=O	98.6%
O=C(Cc1c[nH]c2ccccc12)OCCOC(=O)Cc1c[nH]c2ccccc12	97.3%
Cc1ccc(C(=O)N/C(=C/c2cccnc2)C(=O)O)cc1	100%
O=C(NCCCn1ccnc1)C(=O)NCC1OCCN1S(=O)(=O)c1cc(F)ccc1F (stereo not drawn)	105%
